Compound activity as filed in PubChem.
Most compounds without a hit are left out; they make up all but 5.9% or so of the library.
RORgamma inh = qHTS for inhibitors of ROR gamma transcriptional activity; Nuclear receptor ROR-gamma (Mus musculus), P51450; Drosophila S2 Gal4-RORgamma UAS-luciferase reporter, 20 h; Potency, µM (doses to about 53.6 µM), for the others: top-dose activity change, negative = inhibition, actives largely listed as inhibitors; 5.4% of 310,000 active; AID 2551, 2010; note: % is set by controls: 0 for no effect and ±100 for the full control effect; nearly all actives have a fitted effect of over 60% in size
Target sequence (P51450 whole entry, looked up, the tested form may be a part): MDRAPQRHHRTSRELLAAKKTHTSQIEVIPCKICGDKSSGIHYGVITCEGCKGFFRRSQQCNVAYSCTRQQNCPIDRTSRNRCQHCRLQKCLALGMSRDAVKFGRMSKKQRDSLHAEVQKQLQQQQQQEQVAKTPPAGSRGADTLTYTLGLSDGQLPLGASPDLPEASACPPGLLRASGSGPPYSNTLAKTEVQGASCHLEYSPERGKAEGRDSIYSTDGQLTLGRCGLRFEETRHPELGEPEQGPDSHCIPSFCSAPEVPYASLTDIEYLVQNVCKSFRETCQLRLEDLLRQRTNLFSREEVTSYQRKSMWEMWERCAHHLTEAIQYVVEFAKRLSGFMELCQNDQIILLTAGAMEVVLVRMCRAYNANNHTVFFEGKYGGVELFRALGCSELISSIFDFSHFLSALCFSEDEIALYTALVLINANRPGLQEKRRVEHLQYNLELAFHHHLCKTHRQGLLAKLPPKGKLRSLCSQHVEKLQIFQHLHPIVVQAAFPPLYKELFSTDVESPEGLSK
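A Gal4/UAS one-hybrid system in insect cells: metallothionein-promoter Gal4–ROR gamma fusion plus Photinus luciferase reporter. Copper sulfate 700 uM final, 20 hr ambient incubation, luminescent detection after 10 min with reagent.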
HEK293 tox = qHTS of GLP-1 Receptor Inverse Agonists: Cytotox Screen | Potency, µM (doses to about 38.3 µM), without a hit: at the highest dose activity change, negative = inhibition, hits mostly inhibitors | 0.13% of 410,000 active | HEK293 cAMP-luciferase reporter cells, luminescence, 24 h;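 note: loss of luciferase light is scored as toxicity; % is set by controls: 0 for no effect and ±100 for the full control effect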
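Seeding density was 200 cells/uL; after overnight-length (12 h) culture, 23 nL compounds went on for 24 h at 37 °C. Readout used a luciferase detection reagent, luminescence taken after 12 min at room temperature.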
GLP-1R agonist = qHTS of GLP-1 Receptor Agonists; HEK293 GLP-1R CRE-luciferase, luminescence, 4-6 h; cells express a hypersensitive GLP-1R form; 0.007% of 380,000 active; Glucagon-like peptide 1 receptor (Homo sapiens), P43220; Potency, µM (highest dose often 45.6 µM), without a hit: at the highest dose activation, usual class: activators; note: % of control where 0% means no effect
Gal4-VP16 FLuc = VP16 counterscreen qHTS for inhibitors of ROR gamma transcriptional activity | AID 2546, 2010 | Potency, µM (top dose mostly 53.6 µM), without a hit: at the top dose activity, negative = inhibition, actives largely listed as inhibitors | Drosophila S2 Gal4-VP16 UAS-luciferase, luminescence, 20 h | 3.5% of 310,000 active;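 note: Gal4-VP16 expression switched on by copper sulfate through the metallothionein promoter; % is set by controls: 0 for no effect and ±100 for the full control effect; nearly all actives have a fitted effect of over 50% in size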
GLP1R inv ag = qHTS of GLP-1 Receptor Inverse Agonists (Inhibition Mode); HEK293 GLP-1R CRE-luciferase, luminescence, 24 h; GLP-1R form is constitutively active; Potency, µM (doses to about 38.3 µM), inactives show at the highest dose activity change, negative = inhibition, hits mostly inhibitors; 1.6% of 410,000 active; note: % is set by controls: 0 for no effect and ±100 for the full control effect; nearly all actives have a fitted effect of over 55% in size
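Inverse agonists were sought by their lowering of basal cAMP reporter luciferase output in HEK293 cells stably carrying constitutively active human GLP-1R, after 24 h compound treatment.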
* hit, by the source's call; ? = inconclusive; · = no result shown; [ ] = dose if it differs, or a comment. Calls come from the whole dose curve; as a rule, active = well fitted curve in the direction sought with a large enough effect; inconclusive = small, poorly fitted or top-dose-only effect, or another doubt; inactive = no such curve, though single readings can be large; an effect the other way counts as inactive or inconclusive. Potency is the fitted concentration of half-maximal effect.

SMILES | RORgamma inh | HEK293 tox | GLP-1R agonist | Gal4-VP16 FLuc | GLP1R inv ag
COc1ccc(NC(=O)C(=O)Nc2cccc3cccnc23)cc1OC | 1.8µM* | -9% | -10% | 2.8µM* | 25%
CN(CC(=O)Nc1ccc2c(c1)OCCO2)Cc1nc2ccccc2c(=O)[nH]1 | · | -11% | -6% | · | 12%
COc1cccc(NC(=S)NCc2ccc3c(c2)cc(C)n3C)c1 | 4.5µM* | ? | -1% | ? | ?
COc1ccc(CNC(=O)C(C)n2c(=O)cc(C)c3c(C)nn(-c4ccccc4)c32)cc1 (stereo unspecified) | · | 0% | · | · | 11%
CCC(C)Sc1ccc(-c2nc3cnccn3c2NC2CCCCC2)cc1 (stereo unspecified) | · | 127% | 3% | · | ?
C[Si](C)(C)C#Cc1ccccc1NC(=S)Nc1ccccc1 | 14µM* | · | · | ? | ·
O=C(NC(=S)Nc1ccccc1F)C1CCCCC1 | 8.9µM* | · | · | 7.9µM* | ·
Nc1nc(=S)[nH]c2c1C1(CCCCC1)Cc1ccccc1-2 | 2.2µM* | 13% | 2% | 4µM* | 18%
Cc1cc(C)n(-c2nc(NCCCO)c3c4c(sc3n2)CCCC4)n1 | 1.6µM* | ? | 15% | 2.8µM* | ?
CNC(=O)NC(=O)C(C)OC(=O)c1c2c(nc3ccccc13)/C(=C/c1cccs1)CC2 (stereo unspecified) | 0.63µM* | 281% | -4% | 0.13µM* | 1%
CC(C)OCc1cc(CN2CCN(c3ccccc3)CC2)c(O)c2ncccc12 | · | -24% | · | · | ?
Cc1ccc(Oc2nc(CN3CCOCC3)nc3sc4c(c23)CCC(C)C4)cc1C (stereo unspecified) | 7.9µM* | 3% | 3% | 11µM* | 0%
COc1ccc(NC(=S)N(CCN2CCOCC2)Cc2ccccc2F)cc1 | ? | 1% | 2% | 7% | ?
Cc1cc(C)c(NC(=S)NCCO)c(C)c1 | -37% | -5% | -3% | 2% | 16%
O=c1n(Cc2cc3c(cc2Cl)OCO3)c(=O)n2n1CC[C@H]1/C(=N\OCc3ccccc3)[C@H]3O[C@@H]3[C@@H](O)[C@@H]12 | -1%[10 µM] | · | · | 2%[10 µM] | ·
Cc1ccc(CSCCNC(=O)C2CCN(S(=O)(=O)Cc3ccccc3)CC2)cc1 | · | 17% | · | · | -3%
COc1cccc(C(C)NC(=S)NCc2ccc(Cl)cc2)c1 (stereo unspecified) | 6.3µM* | 18% | 1% | ? | -3%
CC(C)C[C@@H](NC(=O)[C@@H](O)[C@H](N)Cc1ccccc1)C(=O)O | 1% | · | · | 2% | ·
COc1ccc(-c2cc(C(F)(F)F)nc(NCCc3ccccc3)n2)cc1 | · | 25% | 0% | · | 3.2µM*
COc1ccc(NS(=O)(=O)c2ccc(-c3n[nH]c(=S)n3Cc3ccccc3)cc2)cc1 | -41% | -9% | -3% | -1% | 0%
CC(C)C[C@@H](COc1ccccc1)N1CCN(CCc2ccccc2)CCC1=O | 20% | 1% | 11% | 10% | ?
COc1ccc(CCNC(=O)C/C(C)=N/NC(=O)C2CCCCC2)cc1OC | -12% | 8% | 0% | ? | 5%
COc1ccc(CN(C)C(=S)Nc2ccc(OC(F)F)cc2)cc1 | ? | -2% | 7% | ? | ?
COc1cnc(-c2ccccn2)nc1NC(C)C | ? | ? | 7% | -10% | ?
Cc1ccc(-n2nc(C(=O)NCc3ccc(F)cc3Cl)c3c4ccccc4n(C)c3c2=O)cc1 | · | 3% | · | · | 0%
SMILES | RORgamma inh | HEK293 tox | GLP-1R agonist | Gal4-VP16 FLuc | GLP1R inv ag
CCCCCCCCN1C(=O)[C@H](CC(=O)NCc2cccc(C(F)(F)F)c2)C[C@@]2(C(=O)OC)CCCCC=C12 | · | ? | 3% | · | 10µM*
CC(=O)N1CCC2(CC1)NC(=O)N(c1ccccc1)N2 | 1% | -21% | -1% | 7% | ?
COc1cc(C(=O)Nc2ccccn2)cc(OC)c1OC | -9% | -4% | -4% | 7% | 35%
Cc1nc2cnc(N3CCN(C)CC3)nc2n(Cc2ccc(F)cc2)c1=O | -7% | · | · | 5% | ·
CC(NC(=O)CN(C)Cc1nc2ccccc2c(=O)[nH]1)c1ccccc1 (stereo unspecified) | 5% | -1% | -2% | -5% | 22%
C=CCn1c(-c2csc(-c3ccc(Cl)cc3)n2)n[nH]c1=S | ? | 3.5µM* | -25% | 1.8µM* | ?
CCCCNc1c(-c2cccc(-c3ccc(OC)cc3)c2)nc2cc(C)ccn12 | · | 2% | -9% | · | 11µM*
CCOC(=O)c1c(C)n(C)c2ccc(OCC(O)CN3CCN(C)CC3)cc12 (stereo unspecified) | -18% | 9% | -9% | 5% | 1%
CCN(CC)CCNC(=O)c1ccc(NC(=O)c2cccc(S(=O)(=O)N3CCc4ccccc43)c2)cc1 | · | ? | 4% | · | ?
COc1cc(Nc2ccccn2)cc(C(=O)Nc2cccc(C(F)(F)F)c2)c1 | 28% | ? | 2% | 11% | 11µM*
Cc1cccc(/C(N)=N/OC(=O)c2ccc(F)cc2)c1 | 8.9µM* | -17% | -2% | 22µM* | 15%
CNC(=S)N/N=C/c1cc(C)ccc1C | 2.2µM* | ? | 7% | 5µM* | ?
Cc1cc(C)cc(NC(=S)N2CCN(c3ncccn3)CC2)c1 | 14µM* | 6% | 7% | ? | -28%
C(#Cc1ccc(C#CCN2CCCC2)cc1)CN1CCCC1 | -39% | ? | 6% | 0%[0.365 µM] | 3.5µM*
Cc1cc(C)cc(NC(=O)NCCn2nnc3cc(S(=O)(=O)N(C)C)ccc32)c1 | · | -5% | · | · | 1%
N#CC1=C(S)N=C(N)C(c2nc(-c3ccccc3)cs2)C12CCCC2 (stereo unspecified) | 10µM* | 17% | -16% | -21% | 0%
COc1ccc(CNc2ncnc3ccc(-c4c(C)noc4C)cc23)c(OC)c1 | ? | · | · | -2% | ·
COC(=O)[C@H](COC(C)(C)C)NC(=O)O[C@@H]1C(=O)c2cc(OC)ccc2O[C@H]1c1cccc(OC)c1 | 13% | · | · | -22% | ·
Cc1cccc(C(=O)Nc2nc3nc(-c4ccccc4)cc(=O)n3[nH]2)c1 | · | -4% | · | · | 12%
O=C(NC(=S)N1CCOCC1)c1ccc([N+](=O)[O-])cc1 | 1.4µM* | -19% | 0% | 2.2µM* | -23%
CCCn1c(=N)n(CC(=O)c2ccc([N+](=O)[O-])cc2)c2ccccc21 | 1.6µM* | 4% | 18% | -8% | 7%
CC(=O)OCON[N+]([O-])=NC1CCCCC1 | 14% | · | · | 3% | ·
CC(C)=C1C(=O)C(c2ccccc2)=C2CN3C(=O)N(CCc4ccccc4)C(=O)[C@]3(C)[C@H]21 | -1% | · | · | 3% | ·
